Holding throughout (design): scale not given: direction of the effect not stated beside the values
Test [1] deals with Protein translocase subunit SecA (Escherichia coli (strain K12)) (UniProt P10408). As to the kind of experiment: Assay to Identify E. coli SecA ATPase Inhibitors. The class given is functional. The settings on record: 30 µM.
Test [2] deals with T1, Ubiquitin-activating enzyme e1, putative (Leishmania donovani (strain BPK282A1)) (UniProt E9BSI1).
T1 sequence (whole entry): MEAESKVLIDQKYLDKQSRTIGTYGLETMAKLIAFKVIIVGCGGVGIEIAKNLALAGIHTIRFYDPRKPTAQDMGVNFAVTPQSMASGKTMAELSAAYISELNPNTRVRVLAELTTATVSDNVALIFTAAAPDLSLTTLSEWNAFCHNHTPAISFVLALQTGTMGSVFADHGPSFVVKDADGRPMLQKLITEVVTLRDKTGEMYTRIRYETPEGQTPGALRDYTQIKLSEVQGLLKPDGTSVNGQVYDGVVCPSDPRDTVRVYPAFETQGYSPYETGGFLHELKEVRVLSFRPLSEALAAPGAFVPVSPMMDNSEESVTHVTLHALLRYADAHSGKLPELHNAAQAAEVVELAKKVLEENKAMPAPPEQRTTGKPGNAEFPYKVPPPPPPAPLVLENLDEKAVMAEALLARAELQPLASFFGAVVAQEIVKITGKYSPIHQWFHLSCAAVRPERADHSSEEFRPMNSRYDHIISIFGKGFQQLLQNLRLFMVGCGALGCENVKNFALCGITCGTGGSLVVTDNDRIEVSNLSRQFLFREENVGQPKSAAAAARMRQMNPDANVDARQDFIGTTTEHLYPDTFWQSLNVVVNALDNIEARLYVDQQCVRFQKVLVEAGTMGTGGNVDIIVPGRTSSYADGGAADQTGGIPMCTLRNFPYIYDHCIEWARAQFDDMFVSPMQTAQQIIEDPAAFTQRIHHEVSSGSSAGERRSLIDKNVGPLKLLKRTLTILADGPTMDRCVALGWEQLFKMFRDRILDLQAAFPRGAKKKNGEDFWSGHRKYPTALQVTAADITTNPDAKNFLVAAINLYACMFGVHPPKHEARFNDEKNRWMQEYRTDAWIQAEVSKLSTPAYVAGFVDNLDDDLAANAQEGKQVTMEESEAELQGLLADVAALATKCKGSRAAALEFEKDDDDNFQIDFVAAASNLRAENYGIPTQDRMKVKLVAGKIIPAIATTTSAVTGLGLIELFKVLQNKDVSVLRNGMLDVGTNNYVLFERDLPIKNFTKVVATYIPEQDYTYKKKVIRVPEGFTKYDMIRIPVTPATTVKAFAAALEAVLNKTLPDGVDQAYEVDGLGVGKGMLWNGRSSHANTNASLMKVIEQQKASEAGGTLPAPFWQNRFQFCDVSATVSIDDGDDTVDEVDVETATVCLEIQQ
As to the kind of experiment: Leishmania donovani Ubiquitin Activating Enzyme (LdE1). To be noted: 30 µM. The class given is functional.

Test [3] concerns the target AMP-activated protein kinase, AMPK (Homo sapiens) (UniProt P54646+O43741+P54619+Q9UGJ0+Q9Y478+Q13131+Q9UGI9). As to the kind of experiment: AMP-dependent Kinase enzyme assay. An in vitro enzyme assay that detects ADP turnover that is directly proportional to AMPK activity. This uses naive AMPK that is activated during the assay with MK-8722. The class given is functional. To be noted: 30 µM.

Test [4] concerns the target Sialic acid-binding Ig-like lectin 9 (Homo sapiens) (UniProt Q9Y336). Nature of the test: Hs-Siglec9 ALPHAscreen SOP 20170721. To be noted: 10 µM.
In another test the test system is Trypanosoma cruzi. As to the kind of experiment: Trypanosoma cruzi phosphomannomutase and mannose-1-phosphate guanylyltransferase assay. The class given is functional. The settings on record: 10 µM.
The target in test [5] is T2, Arginase-2, mitochondrial (Homo sapiens) (UniProt P78540).
T2 sequence (whole entry): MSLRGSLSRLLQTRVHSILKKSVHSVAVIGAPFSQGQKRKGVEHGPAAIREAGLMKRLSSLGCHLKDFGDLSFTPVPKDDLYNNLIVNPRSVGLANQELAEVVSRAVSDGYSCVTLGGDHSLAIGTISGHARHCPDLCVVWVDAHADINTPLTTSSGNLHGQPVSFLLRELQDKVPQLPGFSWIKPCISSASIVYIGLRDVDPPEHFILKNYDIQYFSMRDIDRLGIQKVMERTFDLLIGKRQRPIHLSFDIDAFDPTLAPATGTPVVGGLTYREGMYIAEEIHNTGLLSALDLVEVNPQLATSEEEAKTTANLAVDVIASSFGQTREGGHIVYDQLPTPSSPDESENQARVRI
As to the kind of experiment: in vitro enzyme assay to detect the production of urea directly proportional to the activity of Arginase II. Also: in the data most compounds retested in dose-response had high values. Format: functional. To be noted: 33.3 µM.

Test [6] deals with T3, Proteasome subunit beta (Trypanosoma cruzi) (UniProt O96673).
T3 sequence (whole entry): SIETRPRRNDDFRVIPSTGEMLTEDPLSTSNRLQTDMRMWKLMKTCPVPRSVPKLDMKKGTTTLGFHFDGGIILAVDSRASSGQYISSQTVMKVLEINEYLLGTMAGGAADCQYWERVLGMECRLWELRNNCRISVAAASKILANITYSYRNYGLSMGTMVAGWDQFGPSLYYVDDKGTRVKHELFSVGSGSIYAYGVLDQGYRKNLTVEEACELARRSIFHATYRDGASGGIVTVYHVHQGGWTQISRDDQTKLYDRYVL
As to the kind of experiment: Trypanosoma cruzi proteasome chymotrypsin-like activity (TcProtChymo) assay. Also: in the data most compounds retested in dose-response had high values. Format: functional. To be noted: 9.37 µM.

For a further test, the species on record is Homo sapiens. Nature of the test: To identify inhibition of the IFN signalling (Jak-Stat) pathway via expression of an eGFP reporter gene under the control of an IFN-stimulated response element (ISRE) containing MxA promoter. Format: functional. The settings on record: 30 µM. A general note: A reporter such as luciferase makes a cellular process visible.

Test [7] has as its target T4, Tyrosyl-tRNA synthetase, putative (Trypanosoma cruzi (strain CL Brener)) (UniProt Q4DSP6).
T4 sequence (whole entry): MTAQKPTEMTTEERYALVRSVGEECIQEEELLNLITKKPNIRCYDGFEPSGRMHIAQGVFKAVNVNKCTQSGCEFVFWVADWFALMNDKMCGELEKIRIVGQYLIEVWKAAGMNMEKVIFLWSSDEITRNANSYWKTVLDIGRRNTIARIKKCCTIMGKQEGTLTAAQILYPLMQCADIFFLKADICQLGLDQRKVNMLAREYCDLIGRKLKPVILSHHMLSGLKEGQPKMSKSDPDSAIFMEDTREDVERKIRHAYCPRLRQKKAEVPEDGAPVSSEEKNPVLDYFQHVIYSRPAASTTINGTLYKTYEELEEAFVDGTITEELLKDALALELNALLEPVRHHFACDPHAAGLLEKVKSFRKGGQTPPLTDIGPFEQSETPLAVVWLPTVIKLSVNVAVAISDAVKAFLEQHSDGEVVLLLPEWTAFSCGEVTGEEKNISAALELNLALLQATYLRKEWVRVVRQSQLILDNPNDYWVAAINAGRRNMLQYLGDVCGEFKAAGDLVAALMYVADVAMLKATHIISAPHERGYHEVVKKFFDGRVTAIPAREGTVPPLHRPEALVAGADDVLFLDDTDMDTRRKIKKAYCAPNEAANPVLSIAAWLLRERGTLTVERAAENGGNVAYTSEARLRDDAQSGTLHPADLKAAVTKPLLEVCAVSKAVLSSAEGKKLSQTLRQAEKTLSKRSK
As to the kind of experiment: Trypanosoma cruzi tyrosyl tRNA synthetase (TcYRS) _High Tyrosine SOP. Also: in the data most compounds retested in dose-response had high values. Format: functional. To be noted: 30 µM.

The target in test [8] is T4, Tyrosyl-tRNA synthetase, putative (Trypanosoma cruzi (strain CL Brener)). As to the kind of experiment: Trypanosoma cruzi tyrosyl tRNA synthetase (TcYRS) SOP. Format: functional. To be noted: 30 µM.
The target of test [9] is Chromo domain-containing protein 1 (Saccharomyces cerevisiae (strain ATCC 204508 / S288c) (Baker's yeast)) (UniProt P32657). As to the kind of experiment: ScCHD-1 Enzyme Inhibition Assay. Also: in the data most compounds retested in dose-response had high values. Format: functional. To be noted: 30 µM.

For some assays here: Results with a measured potency or affinity are listed apart.

Sequence of Chromo domain-containing protein 1 (Saccharomyces cerevisiae (strain ATCC 204508 / S288c) (Baker's yeast)) (P32657 whole entry, the tested form may be a part): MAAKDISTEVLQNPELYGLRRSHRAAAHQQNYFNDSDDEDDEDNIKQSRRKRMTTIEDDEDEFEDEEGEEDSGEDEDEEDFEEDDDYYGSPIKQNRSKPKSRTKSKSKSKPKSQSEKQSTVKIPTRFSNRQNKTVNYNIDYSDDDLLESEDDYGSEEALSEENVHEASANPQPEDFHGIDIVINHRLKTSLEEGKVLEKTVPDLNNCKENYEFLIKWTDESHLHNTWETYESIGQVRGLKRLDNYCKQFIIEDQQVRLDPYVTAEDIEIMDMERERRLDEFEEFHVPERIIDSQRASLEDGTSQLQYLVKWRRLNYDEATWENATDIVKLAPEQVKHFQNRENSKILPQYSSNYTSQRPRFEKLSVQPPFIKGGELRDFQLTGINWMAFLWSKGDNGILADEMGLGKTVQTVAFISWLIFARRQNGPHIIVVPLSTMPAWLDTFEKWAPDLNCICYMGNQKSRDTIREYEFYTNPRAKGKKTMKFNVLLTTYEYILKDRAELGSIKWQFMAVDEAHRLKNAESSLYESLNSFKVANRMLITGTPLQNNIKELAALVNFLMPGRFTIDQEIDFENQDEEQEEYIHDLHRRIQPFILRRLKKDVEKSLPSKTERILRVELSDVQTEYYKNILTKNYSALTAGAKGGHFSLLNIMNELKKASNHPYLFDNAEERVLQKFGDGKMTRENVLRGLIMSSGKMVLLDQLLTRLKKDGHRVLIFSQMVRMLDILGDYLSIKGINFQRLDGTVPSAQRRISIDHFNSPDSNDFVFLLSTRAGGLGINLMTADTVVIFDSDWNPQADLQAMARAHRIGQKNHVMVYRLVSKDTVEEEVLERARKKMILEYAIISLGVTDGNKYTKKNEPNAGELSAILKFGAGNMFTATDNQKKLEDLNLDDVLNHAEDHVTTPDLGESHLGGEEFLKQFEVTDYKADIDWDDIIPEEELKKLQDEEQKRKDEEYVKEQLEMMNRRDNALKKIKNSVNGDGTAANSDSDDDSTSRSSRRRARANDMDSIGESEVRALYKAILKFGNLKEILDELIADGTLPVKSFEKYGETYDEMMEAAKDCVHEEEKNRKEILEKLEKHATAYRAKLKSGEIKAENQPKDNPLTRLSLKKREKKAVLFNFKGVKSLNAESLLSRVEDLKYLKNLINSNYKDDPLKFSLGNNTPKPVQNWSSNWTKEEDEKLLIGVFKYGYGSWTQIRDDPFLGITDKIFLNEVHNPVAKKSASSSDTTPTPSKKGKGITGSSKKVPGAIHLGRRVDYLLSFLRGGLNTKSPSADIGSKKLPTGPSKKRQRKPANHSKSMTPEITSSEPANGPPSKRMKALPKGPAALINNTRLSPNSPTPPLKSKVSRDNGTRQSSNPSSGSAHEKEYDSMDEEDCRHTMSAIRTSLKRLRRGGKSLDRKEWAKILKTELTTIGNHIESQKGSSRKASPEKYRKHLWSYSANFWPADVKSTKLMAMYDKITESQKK
Sequence of Protein translocase subunit SecA (Escherichia coli (strain K12)) (P10408 whole entry): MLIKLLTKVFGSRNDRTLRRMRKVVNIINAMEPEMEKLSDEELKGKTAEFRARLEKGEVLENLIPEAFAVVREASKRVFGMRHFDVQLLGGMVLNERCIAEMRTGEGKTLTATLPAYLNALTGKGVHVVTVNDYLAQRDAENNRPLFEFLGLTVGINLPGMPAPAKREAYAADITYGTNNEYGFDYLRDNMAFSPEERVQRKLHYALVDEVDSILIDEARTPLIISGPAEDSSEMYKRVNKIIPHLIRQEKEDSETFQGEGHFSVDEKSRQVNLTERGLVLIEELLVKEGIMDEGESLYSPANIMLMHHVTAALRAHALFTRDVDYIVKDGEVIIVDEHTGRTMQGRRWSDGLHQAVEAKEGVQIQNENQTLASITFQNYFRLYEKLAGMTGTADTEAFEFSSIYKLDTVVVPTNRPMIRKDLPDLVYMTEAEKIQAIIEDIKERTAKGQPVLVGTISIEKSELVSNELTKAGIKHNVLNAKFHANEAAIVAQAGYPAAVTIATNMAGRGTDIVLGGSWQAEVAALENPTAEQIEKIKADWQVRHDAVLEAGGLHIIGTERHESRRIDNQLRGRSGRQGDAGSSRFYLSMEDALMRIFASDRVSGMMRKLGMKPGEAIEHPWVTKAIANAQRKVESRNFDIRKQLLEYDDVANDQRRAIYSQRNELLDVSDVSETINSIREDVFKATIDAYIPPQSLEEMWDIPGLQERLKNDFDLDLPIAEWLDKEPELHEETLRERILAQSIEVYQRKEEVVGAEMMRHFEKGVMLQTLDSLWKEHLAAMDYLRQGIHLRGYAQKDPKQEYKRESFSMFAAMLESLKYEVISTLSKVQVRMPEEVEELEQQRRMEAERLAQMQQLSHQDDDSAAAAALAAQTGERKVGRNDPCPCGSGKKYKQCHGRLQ
Sequence of Sialic acid-binding Ig-like lectin 9 (Homo sapiens) (Q9Y336 whole entry): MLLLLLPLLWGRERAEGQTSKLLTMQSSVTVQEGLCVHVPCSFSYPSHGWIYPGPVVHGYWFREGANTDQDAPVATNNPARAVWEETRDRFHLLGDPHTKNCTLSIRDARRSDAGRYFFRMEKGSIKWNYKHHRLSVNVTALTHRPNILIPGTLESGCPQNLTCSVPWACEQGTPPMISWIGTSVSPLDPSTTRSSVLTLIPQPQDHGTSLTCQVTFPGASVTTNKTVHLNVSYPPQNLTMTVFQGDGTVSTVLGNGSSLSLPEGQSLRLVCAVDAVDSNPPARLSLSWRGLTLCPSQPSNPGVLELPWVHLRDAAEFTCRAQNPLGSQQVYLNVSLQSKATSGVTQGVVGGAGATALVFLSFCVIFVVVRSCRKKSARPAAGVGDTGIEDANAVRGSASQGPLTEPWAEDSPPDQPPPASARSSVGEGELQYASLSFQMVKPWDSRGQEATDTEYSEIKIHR

For the compound `Cc1nccn1CCC1CCCCN1Cc1ccc(N(C)C)nc1` (stereo not given), the Percent Effect is -1.41% in test [1]; 5.33% in test [2]; -3.72% in test [3]; -2.2% in test [4]; -6.91% with Trypanosoma cruzi; 4.69% in [5]. Besides, the Percent Effect in test [6] is 21.4%; in the test listed under Homo sapiens, 9.79%; in test [7], 0.546%; in test [8] it was 11.1%; in test [9], -5.71%.
In the case of `CCOCC(=O)N1C[C@@H](O)[C@H](N(C)Cc2ccc(OC)cc2)C1`, the Percent Effect in test [1] was -3.53%; in [2], 4.05%; in test [3], 6.78%; in test [4], 3.17%; with Trypanosoma cruzi it was -1.19%; in [5], 0.232%. Further, the Percent Effect in test [6] was 9.05%; in the test filed under Homo sapiens it was 6.37%; in test [7], 5.38%; in test [8], 9.09%; in test [9], -14.5%.
With `CC(=O)N1CCN(C(=O)C(C)n2cncn2)CC1` (stereo not given), the Percent Effect in test [1] was -3.75%; in test [2], 8.86%; in [3], 5.62%; in [4] it was 3.27%; in the test with Trypanosoma cruzi it was 1.13%; in test [5] it was -1.5%. The Percent Effect in [6] was 10.3%; in the test listed under Homo sapiens, 1.42%; in test [7], 5.21%; in test [8] it was 12.7%; in test [9], -21.9%.
On to `CCN1CC2(CCN(CCOCCO)CC2)CC(c2ccccc2)C1=O` (stereo not given), for which the Percent Effect is -1.44% in test [1]; 8% in test [2]; -14.6% in test [3]; 3.65% in test [4]; 0.292% in the test with Trypanosoma cruzi; -3.12% in test [5]. For the same compound, the Percent Effect in [6] was 15.2%; in the test filed under Homo sapiens, 14.3%; in test [7] it was 2.73%; in test [8], 8.64%; in [9], -6.05%.
Take `COC(=O)c1cccc(NC(=O)CN2CCN(S(C)(=O)=O)CC2)c1`: the Percent Effect in [1] was -1.95%; in test [2] it was 16.2%; in test [3], 0.0395%; in test [4], 18.7%; with Trypanosoma cruzi, 2.64%; in test [5], 25.6%. Also, the Percent Effect in test [6] is 15.4%; in the test filed under Homo sapiens it was 0.655%; in [7], 4.3%; in test [8] it was 16.1%; in [9] it was -4.76%.
For `c1ccc(-c2noc3c2CN(CC2CC2)CC3)cc1`, the Percent Effect in test [1] was -4.27%; in test [2] it was 2.74%; in test [3], -7.86%; in test [4], -1.17%; in the test with Trypanosoma cruzi, -0.979%; in test [5], -0.455%. Besides, the Percent Effect in test [6] was determined as 6.92%; in the test listed under Homo sapiens, 11.2%; in [7], 4.3%; in test [8], 10%; in test [9], 0.0734%.
Take `O=C(c1ccn(-c2cccc(F)c2)n1)N1CCCC(n2cccn2)C1` (stereo not given): the Percent Effect in test [1] is -4.17%; in test [2], 2.6%; in test [3] it was 4.13%; in test [4], 0.275%; in the test on Trypanosoma cruzi, 5.78%; in test [5], -1.05%. Further, the Percent Effect in [6] was 13.3%; in the test filed under Homo sapiens it was 2.64%; in test [7], 0%; in test [8], 7.06%; in [9], -16.1%.
For `O=C1[C@H]2CN(c3ncccn3)C[C@H]2CN1Cc1ccncc1`, the Percent Effect is -4.5% in test [1]; -2.7% in [2]; 1.46% in test [3]; -4.76% in test [4]; -2.34% with Trypanosoma cruzi; -0.417% in test [5]. In addition, the Percent Effect is 3.97% in test [6]; -1.92% in the test listed under Homo sapiens; 3.96% in test [7]; -3.66% in [8]; -3.35% in test [9].
On to `O=C(NCc1ccco1)C1CCCN1Cc1nc(-c2ccco2)no1` (stereo not given), for which the Percent Effect is -0.649% in test [1]; 13.5% in [2]; 0.501% in test [3]; -7.57% in test [4]; -4.18% in the test with Trypanosoma cruzi; 4.99% in test [5]. For the same compound, the Percent Effect is 7.9% in test [6]; 10.9% in the test filed under Homo sapiens; 7.92% in test [7]; 15.8% in test [8]; -0.371% in test [9].
Turning to `CCC1CN(C(=O)c2ccc(=O)[nH]c2)CCC(=O)N1Cc1ccccc1` (stereo not given), the Percent Effect was -1.75% in [1]; 4.17% in test [2]; -3.51% in test [3]; -12.5% in test [4]; -3.21% in the test on Trypanosoma cruzi; 3.09% in test [5]. In addition, the Percent Effect is 14% in test [6]; 14.1% in the test filed under Homo sapiens; 0% in test [7]; 2.56% in test [8]; -2.44% in [9].

The values are drawn from ChEMBL document CHEMBL3988442, “University of Dundee, Small-Polar-MMV Screening Library” (2021).
